Screens: PubChem, several laboratories
CYP2C9 inh = inhibitors of human CYP2C9; inhibition, % at 5 µM; CYP2C9 Supersomes, luciferin-H conversion, luminescence; 96,000 compounds, 20% hits; P11712;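 active means blocking of liver enzyme CYP2C9 beyond about 50% at 5 µM, limit read from the data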
PostGolgi ctrl = yeast control strain growth, post-Golgi counter-screen; AID 738; inhibition, % at 10 µM; 98,000 compounds, 5% hits; efflux-deficient yeast background strain, growth absorbance A615, 16 h
PostGolgi yeast = growth inhibition of a yeast mutant, post-Golgi transport screen; 98,000 compounds, 0.9% hits; post-Golgi transport phenotypic cell assay; inhibition, % at 10 µM;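 further: yeast cells grown in 1536-well plates; yeast grown about 18 h at 30C before absorbance read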
CYP2C9 act = increases human cytochrome P450 2C9 activity; AID 1024; recombinant CYP2C9, luciferin-H conversion, luminescence; active compounds read high; factor 1 = untreated enzyme, 0 = blocked; 96,000 compounds, 1.4% hits; activation factor at 5 µM; P11712;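 active means activation factor of 2 or more for CYP2C9 at a 5 µM dose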
CYP2C19 activ = increases human CYP2C19 enzyme activity. recombinant CYP2C19, luciferin-H EGE luminescence; active compounds read high; 0 = fully inhibited enzyme, 1 = untreated enzyme. AID 1025. activation factor at 5 µM. 96,000 tested, under 10 active. P33261;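 active means activation factor of at least 2 at 5 µM in the primary screen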
Target sequence (P33261 whole entry, looked up): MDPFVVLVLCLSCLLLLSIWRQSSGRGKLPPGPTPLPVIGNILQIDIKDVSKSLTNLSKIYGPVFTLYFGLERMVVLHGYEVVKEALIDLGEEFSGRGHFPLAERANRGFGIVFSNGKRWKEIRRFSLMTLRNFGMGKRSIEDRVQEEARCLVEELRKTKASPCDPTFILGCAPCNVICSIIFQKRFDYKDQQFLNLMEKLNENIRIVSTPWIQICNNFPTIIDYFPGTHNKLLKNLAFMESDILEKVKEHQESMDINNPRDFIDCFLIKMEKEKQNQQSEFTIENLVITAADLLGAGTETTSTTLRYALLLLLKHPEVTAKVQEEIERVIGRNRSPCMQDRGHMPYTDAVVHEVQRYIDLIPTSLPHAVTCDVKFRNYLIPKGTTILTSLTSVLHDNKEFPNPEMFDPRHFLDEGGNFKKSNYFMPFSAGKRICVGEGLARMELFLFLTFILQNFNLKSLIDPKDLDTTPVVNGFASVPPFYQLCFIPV
CYP2C19 inh = human CYP2C19 inhibition; inhibition, % at 5 µM; 96,000 compounds, 21% hits; CYP2C19 Supersomes, luciferin-H EGE luminescence, 30 min; P33261;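 active means CYP2C19 inhibition above a set limit at 5 µM in the primary screen, cut at about 50% in these data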
Hits are given with their value; – = inactive; · = no result shown. Shown are actives, neighbours in structure and some others; about 32% of the full set was active somewhere. Unless noted, no stated cut-off is given here; in the data, active means inhibition above about 30%; inactive means the rest.

SMILES	CYP2C9 inh	PostGolgi ctrl	PostGolgi yeast	CYP2C9 act	CYP2C19 activ	CYP2C19 inh
N#Cc1nc(COc2ccc(Br)cc2)oc1NCCCn1ccnc1	100	–	–	–	–	100
CC(=O)NC12CC3CC(C1)CC(C(=O)OCC(=O)Nc1ncc(Cl)cc1Cl)(C3)C2	·	–	–	·	·	·
COc1ccc(OC)c(C(=O)c2oc3ccccc3c2NC(C)=O)c1	–	–	–	–	–	98
CCCCCNC(=O)c1ccccc1SC	–	–	–	–	–	59
Cc1ccc(C(Sc2ccccc2)C(Cn2cncn2)C(=O)c2ccccc2)cc1 (configuration not stated)	63	–	–	–	–	92
CCCCNC(=O)c1ccccc1NS(=O)(=O)c1ccc2c(c1)OCCO2	–	–	–	–	–	–
COc1ccc(C2=NOC3(CC(=O)N(c4ccc(C)cc4)C3=O)C2)c(OC)c1 (configuration not stated)	–	–	–	–	–	–
COc1ccc(NC(=O)CCCN2C(=O)C3C4C=CC(C4)C3C2=O)c(OC)c1 (configuration not stated)	·	–	–	·	·	·
O=C(Nc1cccnc1)c1ccc(COc2cc(Cl)ccc2Cl)o1	60	60	–	–	–	74
Cc1sc2nc(SCC(=O)NCc3ccco3)n(CCc3ccccc3)c(=O)c2c1C	65	–	–	–	–	–
COCCn1c(SCC(N)=O)nc2c(c1=O)SC(C)C2 (configuration not stated)	·	–	–	·	·	·
CCOC(=O)C1=C(N)Oc2c(c(=O)[nH]c3ccccc23)C1c1ccccc1 (configuration not stated)	74	–	–	–	–	–
Cc1ccccc1OCCCN1CCCC1	–	–	–	–	–	–
COc1ccc(C(=O)/C=C/Nc2cc(C)on2)c(OC)c1	–	–	–	–	–	–
Cc1ccc(CC(=O)NCCCc2ccccc2)cc1	85	–	–	–	–	79
O=C(Cn1ncc2c(=O)oc3ccccc3c21)N1CCCN(Cc2ccccc2F)C1	–	–	–	–	–	–
O=c1cc(N2CCCCC2)c(-c2ccccc2)nn1Cc1c(Cl)cccc1Cl	–	46	–	–	–	–
COc1ccc(-c2nnnn2CCc2ccccc2)cc1	71	–	–	–	–	98
CCn1c(SCc2ccc(C#N)cc2)nnc1-c1cccc(Cl)c1	–	–	–	–	–	65
C(=N\N1CCN(C2c3ccccc3-c3ccccc32)CC1)/c1cccs1	81.9	–	–	–	–	–
Clc1ccc2c(c1)CNc1c(ncnc1N1CCOCC1)O2	56	–	–	–	–	99
Cc1cc(C(=O)CN2C(=O)c3ccccc3S2(=O)=O)c(C)n1CC1CCCO1 (configuration not stated)	–	–	–	–	–	–
CCC(c1nnnn1C(C)(C)CC)N(CCCN1CCOCC1)Cc1cc2cccc(C)c2[nH]c1=O (configuration not stated)	–	–	–	–	–	–
c1ccc2c(Nc3nc4c(s3)CCCC4)cccc2c1	–	–	–	–	–	–
COc1ccc(-c2csc(N(CCc3ccccc3)C(=O)COc3ccccc3)n2)cc1	92	–	–	–	–	–
SMILES	CYP2C9 inh	PostGolgi ctrl	PostGolgi yeast	CYP2C9 act	CYP2C19 activ	CYP2C19 inh
CCCn1c(CN2CCCCC2C)nc2c1c(=O)n(C)c(=O)n2C (configuration not stated)	–	37.4	–	–	–	–
COc1cccc(C(=O)CN2C3=NCCCN3c3ccccc32)c1	–	–	–	–	–	–
CCOC(=O)C1CCCN(C(=O)c2cc(-c3ccc(C)cc3)on2)C1 (configuration not stated)	–	–	–	–	–	–
O=C(C1CCC(C(=O)N2CCc3ccccc32)CC1)N1CCc2ccccc21 (configuration not stated)	–	–	–	–	–	–
Cc1ccc(N2C(=O)C(Cl)=C(Nc3c(C)n(C)n(-c4ccccc4)c3=O)C2=O)cc1	–	33	–	–	–	–
COc1ccc(NC(C)=O)cc1NC(C)C(=O)Nc1ccc(F)cc1 (configuration not stated)	54.6	–	–	–	–	–
COCC(=O)Nc1nc2ccccc2s1	–	–	–	–	–	–
CC(CCN(C)C)OC(=O)c1ccc(C(C)c2ccccc2)o1 (configuration not stated)	–	–	–	–	–	60.8
Oc1ccc2ccccc2c1C1Nc2cccc3cccc(c23)N1	72.0	36.8	–	–	–	–
CCOc1ccc(C)cc1S(=O)(=O)n1ccc(C)n1	–	–	–	2.3	–	–
S=c1[nH]nc(-c2ccccc2)n1CC1CCCO1 (configuration not stated)	–	–	–	–	–	–
CCOC(=O)c1ccc(Oc2nc(NC)nc(Nc3ccccc3)n2)cc1	–	–	–	–	–	–
N#C/C(C(=O)NCc1ccccc1)=C1\SC(CCO)C(=O)N1c1ccccc1 (configuration not stated)	·	–	–	·	·	·
COc1ccc(NC(=O)c2cc3c(-c4ccc(OC)c(OC)c4)nn(C)c3s2)cc1OC	74.3	–	–	–	–	56.9
Cc1ccc(NC(=O)NNC(=O)C2CC(c3cccnc3)=NO2)cc1 (configuration not stated)	–	–	–	–	–	–
O=C(CSc1nnc(-c2ccc(Cl)cc2Cl)n1C1CCCCC1)N1CCCC1	–	–	–	–	–	–
Cc1ccccc1Cn1c(C(=O)OC(C)C)cc2c1ccn2C	–	–	–	–	–	53
Cc1ccc(CSCCNC(=O)c2ccc(Cl)c(S(=O)(=O)N3CCOCC3)c2)cc1	81	–	–	–	–	62
COc1cccc(C(=O)N2CCN(c3ncccn3)CC2)c1	–	–	–	–	–	70
CCNc1nc(N)c(C(=C(C#N)C#N)c2ccccc2)s1	–	–	–	–	–	–
O=S1(=O)C=C(Sc2nc3ccccc3s2)c2ccccc21	–	31	89	–	–	–
CCOC(=O)C1(C(=O)OCC)CC1c1ccccc1 (configuration not stated)	–	–	–	–	–	–
CCOC(=O)c1c(N)nn(C(=O)C(C)C)c1-c1ccc(OC)cc1	–	–	–	–	–	–
O=C(NCCN1C(=O)C2C3C=CC(C3)C2C1=O)Nc1ccc(Br)cc1 (configuration not stated)	55	–	–	–	–	94
COCCOC(=O)C1=C(C)N=C2SCCC(=O)N2C1c1ccc(OC(=O)c2ccco2)cc1 (configuration not stated)	73	–	–	–	–	73
CCOC(=O)CN(C(=O)CSc1nnc(-c2cccc(OC)c2)o1)c1ccc(F)cc1	92	–	–	–	–	85
O=C(Nc1cc(Cl)ccc1O)c1snnc1-c1ccccc1	83	–	–	–	–	52
CCCCc1ccc(CC2S/C(=C(\C#N)C(=O)N3CCOCC3)N(c3ccccc3)C2=O)cc1 (configuration not stated)	–	37.5	–	–	–	–
CC(C)OC(=O)CSc1nnc(-c2cnccn2)n1-c1ccccc1	·	–	–	·	·	·
